# Laboratory results from the supplement of paper PMC12494721.
# Counter-ions that a name gives are not always drawn.
# Key:
# Conditions in all cases: incubation time: 27 h, anaerobic, 37 °C;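 for the amine columns active = adjusted P below 0.05 in both replicates with a change the same way and a mean fold change under 0.8 or over 1.25; inactive = the rest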
# [1] = test system: Clostridium sporogenes DSM 1664; assay: growth (OD595) fold change vs plate DMSO controls (fold change (ratio)); higher = more growth
# In short: (§1)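 The 96-well mGAM cultures had been kept anaerobic for 27 h at 37 °C before being shaken and read at 595 nm. Blank subtraction, compound background correction with 20 µM compound solutions in water, and a calibration factor of 5 turned the readings into OD. Growth is given as the fold change versus the median of plate DMSO controls. Fold changes above 1.5 were set to NA, and the values are means of 2 biological replicates.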
# Escherichia coli IAI1 [2] = assay: as above
# In short: as §1
# [3] = test system: Klebsiella aerogenes DSM 30053; assay: as above
# In short: as §1
# [4] = test system: Ruminococcus gnavus DSM 108212; assay: as above
# In short: as §1
# [5] = test system: Klebsiella aerogenes DSM 30053; assay: fold change of Histamine concentration vs plate DMSO controls (fold change (ratio)); higher = more amine produced, active = hit call of the paper (significant change in both replicates, either direction)
# In short: (§2)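 Extracts of whole anaerobic mGAM cultures were analysed for amines by LC–triple-quadrupole MS with dynamic MRM and external calibration curves, with drift corrected within batch. Four gut strains were grown at 37 °C for 27 h in 80 µL wells with compounds at 20 µM final, sweeteners at 50 µM final. Each value expresses fold change over plate DMSO controls. The average of 2 biological replicates is shown.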
# [6] = test system: Clostridium sporogenes DSM 1664; assay: fold change of Tryptamine concentration vs plate DMSO controls (fold change (ratio)); higher = more amine produced, active = hit call of the paper (significant change in both replicates, either direction)
# In short: as §2
# [7] = test system: Ruminococcus gnavus DSM 108212; assay: as above
# In short: as §2
# Escherichia coli IAI1 [8] = assay: fold change of Putrescine concentration vs plate DMSO controls (fold change (ratio)); higher = more amine produced, active = hit call of the paper (significant change in both replicates, either direction)
# In short: as §2
# [9] = test system: Klebsiella aerogenes DSM 30053; assay: as above
# In short: as §2
# Escherichia coli IAI1 [10] = assay: fold change of Cadaverine concentration vs plate DMSO controls (fold change (ratio)); higher = more amine produced, active = hit call of the paper (significant change in both replicates, either direction)
# In short: as §2
# [11] = test system: Klebsiella aerogenes DSM 30053; assay: as above
# In short: as §2
# [12] = test system: Ruminococcus gnavus DSM 108212; assay: fold change of 2-Phenylethylamine concentration vs plate DMSO controls (fold change (ratio)); higher = more amine produced, active = hit call of the paper (significant change in both replicates, either direction)
# In short: as §2
Compound,growth [1],growth (Escherichia coli IAI1 [2]),growth [3],growth [4],fold change of Histamine concentration [5],fold change of Tryptamine concentration [6],fold change of Tryptamine concentration [7],fold change of Putrescine concentration (Escherichia coli IAI1 [8]),fold change of Putrescine concentration [9],fold change of Cadaverine concentration (Escherichia coli IAI1 [10]),fold change of Cadaverine concentration [11],fold change of 2-Phenylethylamine concentration [12]
CN1CCN(C(c2ccccc2)c2ccccc2)CC1 [Cyclizine hydrochloride] (20 µM),0.981,0.984,0.972,1.16,1.07 (inactive),0.968 (inactive),0.996 (inactive),1 (inactive),1 (inactive),1.02 (inactive),0.987 (inactive),1.03 (inactive)
CC(C)(C(=O)c1cccnc1)c1cccnc1 [Metyrapone] (20 µM),1.01,1.01,1.01,1,1.03 (inactive),1 (inactive),1 (inactive),0.985 (inactive),1.02 (inactive),1.01 (inactive),1 (inactive),1.01 (inactive)
CC(=O)Nc1cccc(O)c1 [Metacetamol] (20 µM),0.961,1.03,1.01,0.966,1.01 (inactive),0.941 (inactive),0.999 (inactive),1.02 (inactive),0.992 (inactive),1 (inactive),0.988 (inactive),0.962 (inactive)
COC(=O)Nc1nc2cc(C(=O)c3ccc(F)cc3)ccc2[nH]1 [Flubendazol] (20 µM),0.949,1.04,1.12,1.04,0.979 (inactive),1 (inactive),0.934 (inactive),0.943 (inactive),1.02 (inactive),0.956 (inactive),1.01 (inactive),0.919 (inactive)
NC[C@H]1CC[C@H](C(=O)O)CC1 [Tranexamic acid] (20 µM),1.06,1.02,1,1.14,0.965 (inactive),1.03 (inactive),0.85 (inactive),0.977 (inactive),1.01 (inactive),1.01 (inactive),1.01 (inactive),0.849 (inactive)
CC(=O)N[C@H]1[C@H]([C@H](O)[C@H](O)CO)OC(C(=O)O)=C[C@@H]1NC(=N)N [Zanamivir] (20 µM),0.953,1.02,0.977,0.992,1.01 (inactive),1 (inactive),1.06 (inactive),0.946 (inactive),0.962 (inactive),0.886 (inactive),0.991 (inactive),1.09 (inactive)
CC(=O)CCCCn1c(=O)c2c(ncn2C)n(C)c1=O [Pentoxifylline] (20 µM),1.01,0.995,1.06,0.929,1 (inactive),1.03 (inactive),0.965 (inactive),1 (inactive),1.02 (inactive),1.04 (inactive),1.02 (inactive),0.947 (inactive)
CC(NN)c1ccccc1 (stereo not given) [Mebanazine] (20 µM),1.11,1,0.988,0.887,1.04 (inactive),1.04 (inactive),0.985 (inactive),0.997 (inactive),1.03 (inactive),0.986 (inactive),0.998 (inactive),0.916 (inactive)
COc1cc([S+](C)[O-])ccc1-c1nc2cccnc2[nH]1 (stereo not given) [Sulmazole] (20 µM),0.885,0.999,0.98,1.1,0.922 (inactive),0.944 (inactive),1.19 (inactive),0.951 (inactive),0.952 (inactive),1.02 (inactive),1.05 (inactive),1.38 (inactive)
CCn1cc(C(=O)O)c(=O)c2ccc(C)nc21 [Nalidixic acid sodium salt] (20 µM),1.09,0.265,0.814,1.13,1.43 (inactive),0.991 (inactive),1.02 (inactive),0.671 (inactive),1.05 (inactive),1.69 (inactive),0.966 (inactive),1.07 (inactive)
Cn1cc(C(=O)[C@@H]2CCc3[nH]cnc3C2)c2ccccc21 [Ramosetron hydrochloride] (20 µM),0.928,0.966,1,0.964,0.964 (inactive),1.02 (inactive),1 (inactive),0.969 (inactive),1.01 (inactive),1.11 (inactive),0.997 (inactive),1.04 (inactive)
CCCN(CCC)S(=O)(=O)c1ccc(C(=O)O)cc1 [Probenecid] (20 µM),1.04,1.02,1.17,1.09,0.92 (inactive),0.999 (inactive),1 (inactive),0.984 (inactive),1 (inactive),1.04 (inactive),1.02 (inactive),1.02 (inactive)
CN(C)CC/C=C1/c2ccccc2Sc2ccc(Cl)cc21 [Chlorprothixene hydrochloride] (20 µM),1.03,0.991,1.01,0.904,0.956 (inactive),0.997 (inactive),0.87 (inactive),0.959 (inactive),0.996 (inactive),1.03 (inactive),1.02 (inactive),0.942 (inactive)
CCCCCCCCc1c(CC)nc2ncnn2c1N (20 µM),1.11,1.05,1.04,1.16,0.991 (inactive),1.03 (inactive),0.997 (inactive),1.01 (inactive),1.01 (inactive),1.04 (inactive),1.01 (inactive),0.968 (inactive)
Oc1c(Cl)cc(Cl)c2cccnc12 [Chloroxine] (20 µM),1.12,0.966,1.02,0.369,0.921 (inactive),1.02 (inactive),0.589 (active),0.945 (inactive),0.981 (inactive),1.31 (active),1.01 (inactive),0.681 (inactive)
CO[C@H]1/C=C/O[C@@]2(C)Oc3c(C)c(O)c4c(O)c(c(/C=N/N5CCN(C6CCCC6)CC5)c(O)c4c3C2=O)NC(=O)/C(C)=C\C=C\[C@H](C)[C@H](O)[C@@H](C)[C@@H](O)[C@@H](C)[C@H](OC(C)=O)[C@@H]1C [Rifapentine] (20 µM),0.0116,0.42,0.784,0.198,0.572 (active),0.0208 (active),0.145 (active),0.829 (inactive),0.583 (active),1.92 (active),1.06 (inactive),0.128 (active)
CC(=O)O[C@H]1C(=O)[C@@]2(C)[C@H]([C@H](OC(=O)c3ccccc3)[C@]3(O)C[C@H](OC(=O)[C@H](O)[C@@H](NC(=O)c4ccccc4)c4ccccc4)C(C)=C1C3(C)C)[C@]1(OC(C)=O)CO[C@@H]1C[C@@H]2O [Paclitaxel] (20 µM),1.04,1.03,1.05,0.944,0.885 (inactive),0.975 (inactive),1.08 (inactive),1.04 (inactive),0.969 (inactive),1.03 (inactive),1.03 (inactive),1.07 (inactive)
CC(C)=C/C(C)=N/Nc1nncc2ccccc12 [Budralazine] (20 µM),1.12,1.05,0.989,0.98,1.03 (inactive),0.98 (inactive),0.994 (inactive),0.992 (inactive),1.02 (inactive),0.963 (inactive),1 (inactive),0.969 (inactive)
CCn1cc(C(=O)O)c(=O)c2cc(F)c(N3CCNCC3)cc21 [Norfloxacin] (20 µM),0.0353,0.0339,0.239,0.814,0.0898 (active),0.0308 (active),0.863 (inactive),0.612 (active),0.792 (active),0.161 (active),0.963 (inactive),0.892 (inactive)
CC[C@H](C)C(=O)O[C@H]1CCC=C2C=C[C@H](C)[C@H](CC[C@@H]3C[C@@H](O)CC(=O)O3)[C@H]21 [Mevastatin] (20 µM),1.15,1,1.01,1.02,0.995 (inactive),0.988 (inactive),1.02 (inactive),0.998 (inactive),1 (inactive),1.07 (inactive),0.998 (inactive),1.04 (inactive)
Cn1c(=O)c2nc[nH]c2n(C)c1=O [Theophylline monohydrate] (20 µM),1.19,1.11,1.04,1.12,0.952 (inactive),1.1 (inactive),1.1 (inactive),1.24 (inactive),0.957 (inactive),0.9 (inactive),1.02 (inactive),1.15 (inactive)
Cn1c(=O)cc(N2CCC[C@@H](N)C2)n(Cc2ccccc2C#N)c1=O [Alogliptin benzoate] (20 µM),1.06,0.955,1.09,1.02,0.923 (inactive),1.01 (inactive),0.899 (inactive),1.01 (inactive),1.01 (inactive),0.992 (inactive),1.01 (inactive),0.897 (inactive)
CN(C)CCc1c[nH]c2ccc(Cn3cncn3)cc12 [Rizatriptan benzoate] (20 µM),0.987,0.971,1.02,0.996,0.934 (inactive),1 (inactive),1.01 (inactive),0.97 (inactive),1.01 (inactive),1.02 (inactive),1.01 (inactive),0.989 (inactive)
CN1C(C(=O)Nc2ccccn2)=C(O)c2ccccc2S1(=O)=O [Piroxicam] (20 µM),1.07,1.03,1.02,1.05,0.953 (inactive),1.09 (inactive),0.99 (inactive),1.03 (inactive),0.99 (inactive),1.02 (inactive),1.04 (inactive),0.999 (inactive)
CCCCC(CC)CN1CN(CC(CC)CCCC)CC(C)(N)C1 (stereo not given) [Hexetidine] (20 µM),1.05,1.07,1.11,1.45,0.978 (inactive),1.23 (inactive),0.898 (inactive),1.05 (inactive),0.987 (inactive),1.04 (inactive),1.01 (inactive),1.05 (inactive)
